# Reference: PubChem BioAssay AID1159577 (Broad Institute, 2015)
# About 240 (18%) of roughly 1,300 compounds were called active. Not shown: some 8% with an inconclusive outcome. These entries were drawn from the full list. Potency and affinity values are given separately. Values without a mark were called inactive. How the calls were made is not given here.
# Assay: toxicity to human hepatoma HepG2 cells – cell-based, cherry-picked samples, cytotoxicity control, dose response (AID 1159577);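 further: 0% = neutral control wells and -100% = positive control wells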
# Conditions: HepG2 cytotoxicity counterscreen, plate reader; series mostly up to 19.5 µM; activity change, negative = cytotoxicity: at the top concentration
row,SMILES,"activity change, negative = cytotoxicity"
1,C[C@H]1CN([C@@H](C)CO)C(=O)c2cc(NC(=O)Cc3cn(C)c4ccccc34)ccc2O[C@H]1CN(C)S(=O)(=O)c1cccs1,23.9%
2,C[C@@H]1CN([C@H](C)CO)S(=O)(=O)c2ccc(-c3ccncc3)cc2O[C@@H]1CN(C)Cc1ccc(Oc2ccccc2)cc1,-27.5%
3,C[C@@H]1CN([C@H](C)CO)C(=O)c2cccc(NC(=O)Nc3cccc4ccccc34)c2O[C@@H]1CN(C)C(=O)Nc1ccc(F)cc1,-28.1%
4,C/C=C/c1ccc2c(c1)[C@H]1[C@H](CCN1C(=O)c1cccc(F)c1)[C@H](CO)N2,-6.44%
5,C[C@@H](NC(=O)C[C@H]1C[C@@H]2c3cc(NS(=O)(=O)c4ccc(F)cc4)ccc3O[C@@H]2[C@H](CO)O1)c1ccccc1,-1.47%
6,O=C(O)C[C@@H]1C[C@@H]2c3cc(NS(=O)(=O)c4ccccc4)ccc3O[C@@H]2[C@H](CO)O1,-22.3%
7,CCS(=O)(=O)N1CCC2(CC1)CN(Cc1ccc3c(c1)OCO3)[C@@H](CO)c1[nH]c3cc(OC)ccc3c12,-14.1%
8,CCCNC(=O)N1[C@H](C#N)[C@H](c2ccc(C#Cc3cccc(F)c3)cc2)[C@H]1CO,-1.23%
9,O=C(C1CCCC1)N1CC[C@@H]2[C@H]1c1cc(-c3cccc(F)c3)ccc1N[C@@H]2CO,1.55%
10,N#Cc1cccc(-c2ccc3c(c2)[C@H]2[C@H](CCN2Cc2ccncc2)[C@@H](CO)N3)c1,-4.34% [at 21 µM]
11,N#Cc1cccc(-c2ccc3c(c2)[C@@H]2[C@@H](CCN2Cc2cncnc2)[C@H](CO)N3)c1,-6.56% [at 21 µM]
12,O=C(Cc1ccncc1)N1CC[C@@H]2[C@@H](CO)Nc3ccc(-c4cccc(F)c4)cc3[C@@H]21,9.47%
13,COc1ccc(S(=O)(=O)N(C)C[C@H]2Oc3c(NC(=O)Nc4ccc5c(c4)OCO5)cccc3C(=O)N([C@@H](C)CO)C[C@H]2C)cc1,-19.6%
14,CCc1nc(N2[C@H](C#N)[C@H](c3ccccc3-c3ccccc3F)[C@H]2CO)sc1C,-24%
15,COc1ccc(CN2CC3(CN(C(=O)Cc4ccccc4)C3)c3c([nH]c4cc(OC)ccc34)[C@H]2CO)cc1,-13.9% [at 21 µM]
16,CO[C@H]1CN(C)C(=O)c2ccc(NC(=O)Nc3cc(F)ccc3F)cc2OC[C@@H](C)N(C)C[C@H]1C,10.8%
17,COc1ccc2c3c(n(C)c2c1)[C@H](CO)N(C(=O)CC1CC1)CC31CCN(Cc2nccs2)CC1,-4.39%
18,Cc1ccccc1S(=O)(=O)N1[C@H](C#N)[C@H](c2ccc(C#CC3CCCC3)cc2)[C@@H]1CO,-7.23%

row,SMILES,"activity change, negative = cytotoxicity"
1,CN1c2ccc(C#Cc3cccnc3)cc2[C@@H]2[C@@H](CCN2S(=O)(=O)c2ccccc2F)[C@@H]1CO,18.3%
2,Cc1ccc(S(=O)(=O)N(C)C[C@H]2OCc3ccccc3-c3c(n(C)c4ccccc34)C(=O)N([C@@H](C)CO)C[C@@H]2C)cc1,22.6%
3,N#Cc1ccc(-c2ccc(C3[C@@H]4CN(S(=O)(=O)c5ccc(F)cc5)C[C@H]3N4)cc2)cc1 (stereo not given in full),18.2%
4,Cc1ccc(-c2ccc(C3[C@@H]4CN(S(=O)(=O)c5ccccc5)C[C@H]3N4)cc2)cc1 (stereo not given in full),-22.7%
5,O=S(=O)(c1ccc(-c2ccccc2)cc1)N1C[C@@H]2N[C@H](C1)[C@@H]2c1ccc(-c2cccnc2)cc1,-36.2%
6,O=S(=O)(c1ccc(F)cc1)N1C[C@@H]2N[C@H](C1)C2c1ccc(-c2ccc(F)cc2)cc1 (stereo not given in full),-10.6%
7,Cc1ccc(S(=O)(=O)N2C[C@@H]3N[C@H](C2)C3c2ccc(-c3ccncc3)cc2)cc1 (stereo not given in full),-10.5% [at 21 µM]
8,Cn1cnc(S(=O)(=O)N2C[C@@H]3N[C@H](C2)C3c2ccc(-c3ccccc3F)cc2)c1 (stereo not given in full),-4.06%
9,COc1cccc(-c2ccc3c(c2)[C@H]2[C@H](CCN2C(=O)C2CCCC2)[C@H](CO)N3)c1,-23.9% [at 21 µM]
10,COc1ccc2c3c(n(C)c2c1)[C@@H](CO)N(C(=O)c1ccc(F)cc1)CC31CCN(C(=O)Nc2ccc(F)cc2)CC1,0.95%
11,COc1ccc(NC(=O)N(C)C[C@@H]2Oc3cc(-c4ccc(C)cc4)ccc3S(=O)(=O)N([C@@H](C)CO)C[C@@H]2C)cc1,-13.5%
12,COc1ccc(C#Cc2ccc3c(c2)[C@H]2[C@H](CCN2C(=O)C2CCC2)[C@H](CO)N3)cc1,-4.14% [at 21 µM]
13,OC[C@@H]1CC[C@@H]2O[C@H](CCc3ccc(C#CCc4ccccc4)cc3)[C@H](n3cc(-c4ccccc4)nn3)C[C@@H]2O1,-19.3%
14,C[C@@H]1CN([C@H](C)CO)C(=O)c2cccc(NC(=O)Nc3cccc4ccccc34)c2O[C@H]1CN(C)C(=O)NC1CCCCC1,16.1%
15,CCCNC(=O)N1CC(=O)N2[C@@H](CO)[C@@H](c3ccc(C#Cc4cccc(OC)c4)cc3)[C@@H]2C1,4.91%
16,COc1cccc(S(=O)(=O)N(C)C[C@@H]2Oc3ncc(C#Cc4ccc(OC)c(OC)c4)cc3C(=O)N([C@H](C)CO)C[C@@H]2C)c1,29.1%
17,COc1ccc(NC(=O)N(C)C[C@H]2OCc3ccccc3-c3c(n(C)c4ccccc34)C(=O)N([C@@H](C)CO)C[C@H]2C)c(OC)c1,7.72% [at 21 µM]
